PubChem BioAssay AID1159580 (chemical genetic matrix, 2015)
Several values for one entry are separate records, joined by “and”; a condition that tells them apart may be missing. Equal entries are not always repeated. Hit rate of the full screen: of about 5,500 compounds, about 2,000 (36%) were called active. About 18% were inconclusive and are not listed. Rule as the data show it: active = normalized growth mostly below about 0.91 (no sharp cut-off); inconclusive = no clear call, values can overlap the other calls; inactive = mostly above about 0.92. The list shows a part of the results.

Assay: chemical genetic growth profiling, strain panel (AID 1159580);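 also: tested at 20 µM; growth read once vehicle control cultures reached saturation at 30 °C; 1 = growth at the plate median or of vehicle wells; lower values mean less growth of the strain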
Conditions: growth OD

Measured: normalized growth

Cc1ccc(/C(=C\CN2CCCC2)c2ccccn2)cc1
inactive: S. cerevisiae deletion strains, locus YJR075W, strain HOC1, hits give low values 1.01 and 0.98 | S. cerevisiae deletion strains, locus YKL009W, strain mrt4, hits give low values 0.996 | S. cerevisiae deletion strains, locus YKL068W, hits give low values 0.999 | S. cerevisiae deletion strains, locus YKL085W, strain MDH1 (second series), hits give low values 1.01 | S. cerevisiae deletion strains, locus YKL085W, strain MDH1, hits give low values 1.01 | S. cerevisiae deletion strains, locus YKL160W, strain elf1, hits give low values 1.03 | S. cerevisiae deletion strains, locus YKL190W, strain CNB1, hits give low values 1.02 | S. cerevisiae deletion strains, locus YKR001C, strain vps1, hits give low values 0.986 | S. cerevisiae deletion strains, locus YKR026C, strain gcn3, hits give low values 1 | S. cerevisiae deletion strains, locus YKR091W, strain srl3, hits give low values 0.991 | S. cerevisiae deletion strains, locus YLL001W, strain dnm1, hits give low values 1.04 | S. cerevisiae deletion strains, locus YLL026W, hits give low values 1.04 | S. cerevisiae deletion strains, locus YLL041C, strain sdh2, hits give low values 1.01 | S. cerevisiae deletion strains, locus YLR027C, strain aat2, hits give low values 1.04 | S. cerevisiae deletion strains, locus YLR039C, strain RIC1, hits give low values 1.03 | S. cerevisiae deletion strains, locus YLR058C, strain SHM2, hits give low values 1.01 | S. cerevisiae deletion strains, locus YLR102C, strain apc9, hits give low values 0.998 | S. cerevisiae deletion strains, locus YLR113W, strain HOG1, hits give low values 1.02 | S. cerevisiae deletion strains, locus YLR221C, strain rsa3, hits give low values 0.977 | S. cerevisiae deletion strains, locus YLR258W, strain gsy2, hits give low values 0.986 | S. cerevisiae deletion strains, locus YLR262C, strain YPT6 (second series), hits give low values 1.02 | S. cerevisiae deletion strains, locus YLR262C, strain YPT6, hits give low values 1.01 | S. cerevisiae deletion strains, locus YLR268W, strain sec22, hits give low values 0.999 | S. cerevisiae deletion strains, locus YLR320W, strain mms22, hits give low values 0.973 | S. cerevisiae deletion strains, locus YLR330W, strain CHS5, hits give low values 1.01 | S. cerevisiae deletion strains, locus YLR342W, strain FKS1 (second series), hits give low values 0.997 | S. cerevisiae deletion strains, locus YLR342W, strain FKS1, hits give low values 1.02 | S. cerevisiae deletion strains, locus YLR357W, strain rsc2, hits give low values 0.992 | S. cerevisiae deletion strains, locus YLR370C, strain arc18, hits give low values 1.01 | S. cerevisiae deletion strains, locus YLR371W, strain rom2, hits give low values 1.01 | S. cerevisiae deletion strains, locus YLR384C, strain iki3, hits give low values 1 | S. cerevisiae deletion strains, locus YLR418C, strain cdc73, hits give low values 0.991 | S. cerevisiae deletion strains, locus YML016C, strain PPZ1, hits give low values 1 | S. cerevisiae deletion strains, locus YML032C, strain rad52, hits give low values 1 | S. cerevisiae deletion strains, locus YML120C, strain ndi1, hits give low values 1.05 | S. cerevisiae deletion strains, locus YML124C, strain tub3, hits give low values 0.995 | S. cerevisiae deletion strains, locus YMR058W, strain fet3, hits give low values 1.02 | S. cerevisiae deletion strains, locus YMR078C, strain ctf18, hits give low values 0.997 | S. cerevisiae deletion strains, locus YMR125W, strain sto1, hits give low values 1.02 | S. cerevisiae deletion strains, locus YMR129W, hits give low values 1.01 | S. cerevisiae deletion strains, locus YMR205C, strain PFK2, hits give low values 1.02 | S. cerevisiae deletion strains, locus YMR223W, strain ubp8, hits give low values 0.998 | S. cerevisiae deletion strains, locus YMR231W, strain pep5, hits give low values 0.999 | S. cerevisiae deletion strains, locus YMR263W, strain SAP30, hits give low values 1.01 and 0.981 | S. cerevisiae deletion strains, locus YMR307W, strain GAS1, hits give low values 0.983 and 0.987 | S. cerevisiae deletion strains, locus YNL067W, strain RPL9B, hits give low values 1 | S. cerevisiae deletion strains, locus YNL071W, strain lat1, hits give low values 0.986 | S. cerevisiae deletion strains, locus YNL128W, strain TEP1, hits give low values 1.02 | S. cerevisiae deletion strains, locus YNL153C, strain GIM3, hits give low values 1.01 | S. cerevisiae deletion strains, locus YNL175C, strain NOP13, hits give low values 0.996 | S. cerevisiae deletion strains, locus YNL183C, strain NPR1, hits give low values 0.952 | S. cerevisiae deletion strains, locus YNL197C, strain WHI3, hits give low values 1.01 | S. cerevisiae deletion strains, locus YNL209W, strain ssb2, hits give low values 0.996 | S. cerevisiae deletion strains, locus YNL224C, strain SQS1, hits give low values 0.989 | S. cerevisiae deletion strains, locus YNL233W, strain BNI4, hits give low values 1.01 | S. cerevisiae deletion strains, locus YNL248C, strain rpa49, hits give low values 0.992 | S. cerevisiae deletion strains, locus YNL250W, strain rad50, hits give low values 1 | S. cerevisiae deletion strains, locus YNL271C, strain bni1, hits give low values 0.986 | S. cerevisiae deletion strains, locus YNL298W, strain CLA4, hits give low values 1 | S. cerevisiae deletion strains, locus YNL307C, strain MCK1, hits give low values 1.01 | S. cerevisiae deletion strains, locus YNL322C, strain KRE1 (second series), hits give low values 1.01 | S. cerevisiae deletion strains, locus YNL322C, strain KRE1, hits give low values 1.01 | S. cerevisiae deletion strains, locus YNR049C, strain mso1, hits give low values 1.01 | S. cerevisiae deletion strains, locus YNR052C, strain pop2, hits give low values 1 | S. cerevisiae deletion strains, locus YOL006C, strain TOP1, hits give low values 1 | S. cerevisiae deletion strains, locus YOL012C, strain htz1 1.12 | S. cerevisiae deletion strains, locus YOL147C, strain pex11, hits give low values 0.992 | S. cerevisiae deletion strains, locus YOR001W, strain rrp6, hits give low values 1.02 | S. cerevisiae deletion strains, locus YOR061W, strain CKA2, hits give low values 1.01 | S. cerevisiae deletion strains, locus YOR069W, strain VPS5, hits give low values 1.01 | S. cerevisiae deletion strains, locus YOR070C, strain gyp1, hits give low values 0.992 | S. cerevisiae deletion strains, locus YOR080W, strain dia2, hits give low values 1.02 | S. cerevisiae deletion strains, locus YOR083W, strain WHI5 (second series), hits give low values 0.985 | S. cerevisiae deletion strains, locus YOR083W, strain WHI5, hits give low values 1 | S. cerevisiae deletion strains, locus YOR106W, strain vam3, hits give low values 1.05 | S. cerevisiae deletion strains, locus YOR136W, strain idh2, hits give low values 1 | S. cerevisiae deletion strains, locus YOR144C, strain elg1, hits give low values 0.995 | S. cerevisiae deletion strains, locus YOR184W, strain ser1, hits give low values 1 | S. cerevisiae deletion strains, locus YOR231W, strain MKK1, hits give low values 0.984 | S. cerevisiae deletion strains, locus YOR265W, strain rbl2, hits give low values 1.01 | S. cerevisiae deletion strains, locus YOR270C, strain vph1, hits give low values 0.985 | S. cerevisiae deletion strains, locus YOR290C, strain snf2, hits give low values 0.96 | S. cerevisiae deletion strains, locus YOR316C, strain cot1, hits give low values 1 | S. cerevisiae deletion strains, locus YPL051W, strain arl3, hits give low values 1.02 | S. cerevisiae deletion strains, locus YPL055C, strain LGE1, hits give low values 1.02 | S. cerevisiae deletion strains, locus YPL078C, strain atp4, hits give low values 1.06 | S. cerevisiae deletion strains, locus YPL106C, strain sse1, hits give low values 0.987 | S. cerevisiae deletion strains, locus YPL240C, strain hsp82, hits give low values 1.04 | S. cerevisiae deletion strains, locus YPL241C, strain CIN2, hits give low values 1 and 0.988 | S. cerevisiae deletion strains, locus YPL256C, strain CLN2, hits give low values 1 | S. cerevisiae deletion strains, locus YPR119W, strain clb2, hits give low values 1 | S. cerevisiae deletion strains, locus YPR141C, strain kar3, hits give low values 0.998 | S. cerevisiae deletion strains, locus YPR163C, strain tif3, hits give low values 0.994 | S. cerevisiae deletion strains, locus YPR167C, strain met16, hits give low values 1 | S. cerevisiae deletion strains, strain wtn01, hits give low values 0.999 | S. cerevisiae strains, strain wild type, hits give low values 1.01
